Laboratory results as given in PubChem BioAssay (EPA / NIEHS).
Records with an inconclusive call do not appear. Active and inactive are the calls of the source. Rule for the calls: active = hit-call score of the fitted dose curve at least 0.9, where 1 is the maximum; inconclusive = response in the unintended direction; inactive = score below 0.9.

Legend:
[1] = molecular target: human Peroxisome Proliferator-activated Receptor delta (PPARd), PPARD (gene 5467) (UniProt Q03181); experiment: ATG_PPARd_TRANS: Attagene TRANS-FACTORIAL HepG2 Assay for human Peroxisome Proliferator-activated Receptor delta (PPARd) (AID 2283002)
Sequence of human Peroxisome Proliferator-activated Receptor delta (PPARd), PPARD (gene 5467) (Q03181 whole entry, looked up, the tested form may be a part): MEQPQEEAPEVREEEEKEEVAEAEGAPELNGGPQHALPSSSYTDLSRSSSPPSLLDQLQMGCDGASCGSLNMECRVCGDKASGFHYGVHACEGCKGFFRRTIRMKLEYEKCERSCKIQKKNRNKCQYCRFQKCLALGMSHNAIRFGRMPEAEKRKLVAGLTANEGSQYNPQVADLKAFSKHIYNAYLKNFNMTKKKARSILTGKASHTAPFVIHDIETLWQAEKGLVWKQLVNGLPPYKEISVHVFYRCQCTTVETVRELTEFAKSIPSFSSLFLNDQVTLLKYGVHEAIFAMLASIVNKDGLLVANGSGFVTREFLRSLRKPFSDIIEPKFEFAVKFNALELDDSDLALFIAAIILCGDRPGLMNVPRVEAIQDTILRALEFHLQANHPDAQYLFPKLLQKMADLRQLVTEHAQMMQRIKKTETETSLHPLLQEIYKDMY
Outline: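 HepG2 cells transiently transfected with multiplexed GAL4-UAS reporter units and exogenous chimeric NR-Gal4 proteins; 24 h compound exposure. Reporter mRNA measured by RT-PCR, 6-FAM labelling, HpaI digestion and capillary electrophoresis; gain of signal versus DMSO.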

[2] = molecular target: Nuclear receptor subfamily 1 group I member 2 (Homo sapiens) (UniProt O75469); experiment: ATG_PXR_TRANS: Attagene TRANS-FACTORIAL HepG2 Assay for human Pregnane X Receptor (PXR) (AID 2283008)
Sequence of Nuclear receptor subfamily 1 group I member 2 (Homo sapiens) (O75469 whole entry, looked up, the tested form may be a part): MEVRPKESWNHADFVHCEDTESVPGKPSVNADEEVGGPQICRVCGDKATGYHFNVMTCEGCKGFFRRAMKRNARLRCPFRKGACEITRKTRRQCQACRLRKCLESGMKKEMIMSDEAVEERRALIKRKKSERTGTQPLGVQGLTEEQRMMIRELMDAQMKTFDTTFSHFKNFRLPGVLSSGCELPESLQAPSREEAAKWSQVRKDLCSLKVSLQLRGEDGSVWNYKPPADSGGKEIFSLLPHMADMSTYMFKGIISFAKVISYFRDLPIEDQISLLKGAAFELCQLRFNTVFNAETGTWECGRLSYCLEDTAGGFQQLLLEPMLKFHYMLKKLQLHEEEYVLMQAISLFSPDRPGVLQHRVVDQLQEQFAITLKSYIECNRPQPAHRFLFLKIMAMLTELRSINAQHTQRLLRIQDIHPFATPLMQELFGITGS
Outline: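 Read-out is fluorescence of labelled reporter cDNA fragments separated by capillary electrophoresis after RT-PCR and HpaI digestion. Source: HepG2 cells carrying PXR-GAL4/UAS reporter constructs, treated 24 h; activity fitted upward relative to DMSO.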

[3] = molecular target: Peroxisome proliferator-activated receptor gamma (Homo sapiens) (UniProt P37231); experiment: ATG_PPARg_TRANS: Attagene TRANS-FACTORIAL HepG2 Assay for human Peroxisome Proliferator-activated Receptor-gamma (PPARg) (AID 2283007)
Sequence of Peroxisome proliferator-activated receptor gamma (Homo sapiens) (P37231 whole entry, looked up, the tested form may be a part): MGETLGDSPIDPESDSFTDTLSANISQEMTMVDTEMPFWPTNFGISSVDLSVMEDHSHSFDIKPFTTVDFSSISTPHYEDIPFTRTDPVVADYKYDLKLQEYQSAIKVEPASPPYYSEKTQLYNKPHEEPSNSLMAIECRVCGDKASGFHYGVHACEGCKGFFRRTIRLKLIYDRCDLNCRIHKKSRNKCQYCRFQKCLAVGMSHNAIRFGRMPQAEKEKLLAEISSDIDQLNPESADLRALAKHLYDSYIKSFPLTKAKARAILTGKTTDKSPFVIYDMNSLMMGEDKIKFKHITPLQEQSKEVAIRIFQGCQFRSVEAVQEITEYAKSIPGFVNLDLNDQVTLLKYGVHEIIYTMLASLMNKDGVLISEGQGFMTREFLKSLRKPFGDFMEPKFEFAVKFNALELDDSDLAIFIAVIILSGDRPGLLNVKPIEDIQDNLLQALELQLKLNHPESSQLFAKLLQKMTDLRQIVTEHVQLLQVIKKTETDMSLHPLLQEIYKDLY
Outline: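 After 24 h of chemical exposure, transfected HepG2 cells carrying PPARγ-Gal4 chimera reporter constructs are lysed for RNA. Reporter transcripts are measured by RT-PCR and capillary electrophoresis with fluorescent labelling, and gain of signal is fitted versus DMSO.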

[4] = molecular target: human Retinoic Acid Receptor gamma (RARg), RARG (gene 5916) (UniProt P13631); experiment: ATG_RARg_TRANS: Attagene TRANS-FACTORIAL HepG2 Assay for human Retinoic Acid Receptor gamma (RARg) (AID 2283009)
Sequence of human Retinoic Acid Receptor gamma (RARg), RARG (gene 5916) (P13631 whole entry, looked up, the tested form may be a part): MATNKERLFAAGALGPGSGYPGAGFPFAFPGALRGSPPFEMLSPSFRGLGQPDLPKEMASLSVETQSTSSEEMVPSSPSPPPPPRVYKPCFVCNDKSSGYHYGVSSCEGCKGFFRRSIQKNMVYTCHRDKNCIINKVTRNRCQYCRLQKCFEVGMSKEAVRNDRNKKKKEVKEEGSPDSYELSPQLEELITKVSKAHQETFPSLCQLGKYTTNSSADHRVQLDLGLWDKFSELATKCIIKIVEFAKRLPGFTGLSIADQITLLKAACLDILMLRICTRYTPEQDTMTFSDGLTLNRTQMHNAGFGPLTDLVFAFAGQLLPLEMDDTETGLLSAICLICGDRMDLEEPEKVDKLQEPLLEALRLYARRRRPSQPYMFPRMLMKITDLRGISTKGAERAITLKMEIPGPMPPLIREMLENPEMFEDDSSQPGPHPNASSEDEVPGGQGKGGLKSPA
Outline: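 HepG2 cells transiently transfected with multiplexed reporter units expressing chimeric RARg-GAL4 and GAL4-UAS-driven reporters; 24 h compound exposure. Reporter mRNA quantified by RT-PCR with fluorescent labelling and capillary electrophoresis; gain-of-signal fitted relative to DMSO baseline.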

[5] = molecular target: human Retinoic Acid Receptor beta (RARb), RARB (gene 5915) (UniProt P10826); experiment: ATG_RARb_TRANS: Attagene TRANS-FACTORIAL HepG2 Assay for human Retinoic Acid Receptor beta (AID 2283004)
Sequence of human Retinoic Acid Receptor beta (RARb), RARB (gene 5915) (P10826 whole entry, looked up, the tested form may be a part): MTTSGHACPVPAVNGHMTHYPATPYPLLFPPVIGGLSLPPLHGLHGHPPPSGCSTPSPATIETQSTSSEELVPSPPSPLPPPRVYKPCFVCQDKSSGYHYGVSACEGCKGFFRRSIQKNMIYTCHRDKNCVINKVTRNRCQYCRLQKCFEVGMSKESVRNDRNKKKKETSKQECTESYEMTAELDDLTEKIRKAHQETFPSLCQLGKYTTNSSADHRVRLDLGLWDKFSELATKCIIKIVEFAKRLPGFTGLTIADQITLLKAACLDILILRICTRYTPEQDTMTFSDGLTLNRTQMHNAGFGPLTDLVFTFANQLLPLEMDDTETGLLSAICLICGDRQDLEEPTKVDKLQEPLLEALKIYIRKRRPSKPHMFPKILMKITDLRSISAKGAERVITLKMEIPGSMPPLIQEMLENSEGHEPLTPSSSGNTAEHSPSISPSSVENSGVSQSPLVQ
Outline: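 HepG2 cells transiently transfected with multiplexed GAL4-UAS reporter units expressing chimeric NR–Gal4 fusions; 24 h compound exposure. Reporter mRNA quantified by RT-PCR, 6-FAM labelling, HpaI digestion and capillary electrophoresis; gain-of-signal fitted against DMSO baseline.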

[6] = molecular target: Retinoic acid receptor alpha (Homo sapiens) (UniProt P10276); experiment: ATG_RARa_TRANS: Attagene TRANS-FACTORIAL HepG2 Assay for human Retinoic Acid Receptor alpha (RARa) (AID 2283005)
Sequence of Retinoic acid receptor alpha (Homo sapiens) (P10276 whole entry, looked up, the tested form may be a part): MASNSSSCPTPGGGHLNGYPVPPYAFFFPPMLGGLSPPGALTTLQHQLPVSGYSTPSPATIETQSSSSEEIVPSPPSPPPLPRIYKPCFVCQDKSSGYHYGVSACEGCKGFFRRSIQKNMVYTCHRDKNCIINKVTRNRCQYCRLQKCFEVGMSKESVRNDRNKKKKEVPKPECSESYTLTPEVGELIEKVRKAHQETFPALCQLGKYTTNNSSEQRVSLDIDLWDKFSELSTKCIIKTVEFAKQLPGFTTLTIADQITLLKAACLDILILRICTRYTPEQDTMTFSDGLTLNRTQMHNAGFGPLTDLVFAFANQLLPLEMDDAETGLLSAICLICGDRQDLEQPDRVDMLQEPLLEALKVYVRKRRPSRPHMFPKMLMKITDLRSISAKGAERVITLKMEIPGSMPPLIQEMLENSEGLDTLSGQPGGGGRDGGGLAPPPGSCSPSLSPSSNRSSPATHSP
Outline: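 HepG2 cells transiently transfected with multiple reporter units expressing chimeric RARα-GAL4 fusion, with GAL4-UAS-driven reporters. After 24 h compound exposure, reporter mRNA induction quantified by RT-PCR and capillary electrophoresis with fluorescent labeling; gain-of-signal fitted relative to DMSO control.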

## CC(=O)N(C)C
[1]
  outcome: inactive
[2]
  outcome: inactive

## CCCCCCCOC(C)=O
[1]
  outcome: inactive
[2]
  outcome: inactive

## CC(=O)C1=C(C)[C@@H]2C[C@@]3(C1)[C@H](C)CC[C@H]3C2(C)C
[1]
  outcome: inactive
[3]
  AC50: 100 µM (active)
[2]
  AC50: 2.1 µM (active)

## Cc1cc(O)c(C)c(C)c1O
[1]
  outcome: inactive
[2]
  AC50: 22 µM (active)

## C[N+](C)(C)CCO
[1]
  outcome: inactive
[3]
  outcome: inactive
[2]
  outcome: inactive

## CC(C)COC(=O)c1ccccc1O
[1]
  outcome: inactive
[2]
  outcome: inactive

## CCCCOCCOC(=O)c1ccccc1C(=O)OCCOCCCC
[1]
  outcome: inactive
[3]
  AC50: 27.5 µM (active)
[2]
  AC50: 7.61 µM (active)
[4]
  outcome: inactive

## CCCCCCCC(=O)N(C)C
[1]
  outcome: inactive
[3]
  outcome: inactive
[2]
  outcome: inactive
[4]
  outcome: inactive

## O=C1Cc2ccccc2C1
[1]
  outcome: inactive
[3]
  outcome: inactive
[2]
  AC50: 27.9 µM (active)

## Brc1cc(Br)cc(Br)c1
[1]
  outcome: inactive
[3]
  outcome: inactive
[2]
  outcome: inactive

## CC(C)(O)C(=O)c1ccc(OCCO)cc1
[1]
  outcome: inactive
[2]
  outcome: inactive

## CC(O)CNCC(C)O (stereo unspecified)
[1]
  outcome: inactive
[3]
  outcome: inactive
[2]
  outcome: inactive

## Cc1cccc(O)c1
[1]
  outcome: inactive
[3]
  outcome: inactive
[2]
  outcome: inactive

## CCCCCC(=O)O[C@]1(C(C)=O)CC[C@H]2[C@@H]3CCC4=CC(=O)CC[C@]4(C)[C@H]3CC[C@@]21C
[1]
  outcome: inactive
[3]
  AC50: 3.22 µM (active)
[2]
  AC50: 0.313 µM (active)

## CC1(C)CC(=O)CC(C)(C)N1
[1]
  outcome: inactive
[3]
  outcome: inactive
[2]
  outcome: inactive

## Cc1cc(N)n(-c2ccccc2)n1
[1]
  outcome: inactive
[2]
  outcome: inactive

## C=C1CC[C@H]2O[C@]2(C)CC[C@@H]2[C@@H]1CC2(C)C
[1]
  outcome: inactive
[3]
  outcome: inactive
[2]
  outcome: inactive

## CCOC(=O)CC(C)C
[1]
  outcome: inactive
[3]
  outcome: inactive
[2]
  outcome: inactive

## CC(C)(O)CCc1ccccc1
[1]
  outcome: inactive
[3]
  outcome: inactive
[2]
  outcome: inactive

## COc1ccc2[nH]cc(CCNC(C)=O)c2c1
[1]
  outcome: inactive
[3]
  outcome: inactive
[2]
  outcome: inactive

## NC(=O)c1cccnc1
[1]
  outcome: inactive
[3]
  outcome: inactive

## COc1ccccc1O
[1]
  outcome: inactive
[3]
  outcome: inactive
[2]
  outcome: inactive

## CC(=O)OC/C=C(C)/C=C/C=C(C)/C=C/C1=C(C)CCCC1(C)C
[1]
  outcome: inactive
[2]
  AC50: 0.418 µM (active)

## C[C@H](CCC(=O)O)[C@H]1CC[C@H]2[C@@H]3CC[C@@H]4C[C@H](O)CC[C@]4(C)[C@H]3CC[C@]12C
[1]
  AC50: 54.1 µM (active)
[3]
  AC50: 29.1 µM (active)
[2]
  AC50: 8.67 µM (active)

## CC(=O)c1ccc(O)cc1
[1]
  outcome: inactive
[2]
  outcome: inactive

## C1CCCNCC1
[1]
  outcome: inactive
[3]
  outcome: inactive

## COc1ccc(N)c(C)c1
[1]
  outcome: inactive
[2]
  outcome: inactive

## CCC(C)(C)C1CCC(OC)CC1 (stereo unspecified)
[1]
  outcome: inactive
[3]
  outcome: inactive
[2]
  AC50: 8.16 µM (active)

## CCC(C)(C)c1cc(O)c(C(C)(C)CC)cc1O
[1]
  outcome: inactive
[3]
  outcome: inactive
[2]
  AC50: 7.37 µM (active)

## CC/C=C\C#N
[1]
  outcome: inactive
[3]
  outcome: inactive
[2]
  outcome: inactive

## CC(C)=CC(=O)O
[1]
  outcome: inactive
[3]
  outcome: inactive
[2]
  outcome: inactive

## CCCCCCCCOC(C)=O
[1]
  outcome: inactive
[3]
  outcome: inactive

## CC(C)C(=O)OCC=Cc1ccccc1
[1]
  outcome: inactive
[2]
  AC50: 22.1 µM (active)

## CCC(C)(C)C1CCC(=O)CC1
[5]
  outcome: inactive
[6]
  outcome: inactive
[3]
  outcome: inactive
[2]
  AC50: 15.3 µM (active)
[4]
  outcome: inactive

## CC(C)N(c1ccccc1)C(C)C
[2]
  outcome: inactive

## CC(C)(C)c1cc(CCC(=O)OCCSCCOC(=O)CCc2cc(C(C)(C)C)c(O)c(C(C)(C)C)c2)cc(C(C)(C)C)c1O
[1]
  outcome: inactive
[2]
  outcome: inactive

## CCC=C(C)C=O
[3]
  outcome: inactive
[2]
  outcome: inactive

## CC(=O)CCC(=O)O
[3]
  outcome: inactive
[2]
  outcome: inactive

## O=C(O)c1cccc(Cl)n1
[5]
  outcome: inactive
[2]
  outcome: inactive

## CC1=CCC(=C(C)C)CC1
[3]
  outcome: inactive
[2]
  AC50: 6.82 µM (active)

## CCCc1ccc(N)cc1
[3]
  outcome: inactive

## CC1=CC(O)CC(C)(C)C1 (stereo unspecified)
[3]
  outcome: inactive
[2]
  outcome: inactive

## CCOC(=O)CC1(C)OCC(C)O1 (stereo unspecified)
[2]
  outcome: inactive
[4]
  outcome: inactive

## CC(C)CCOC(=O)CC(C)C
[3]
  outcome: inactive
[2]
  outcome: inactive

## CCCO
[5]
  outcome: inactive
[6]
  outcome: inactive
[2]
  outcome: inactive
[4]
  outcome: inactive

## Nc1cc([N+](=O)[O-])ccc1C(=O)O
[5]
  outcome: inactive
[6]
  outcome: inactive
[3]
  outcome: inactive
[2]
  outcome: inactive
[4]
  outcome: inactive

## CCCCCCCCCCCCN1CCOCC1
[3]
  outcome: inactive
[2]
  outcome: inactive

## CCCCC(CC)COCCO (stereo unspecified)
[3]
  outcome: inactive
[2]
  outcome: inactive

## O=C(O)c1ccccc1O
[6]
  outcome: inactive
[2]
  outcome: inactive

## O=C(O)c1ccco1
[2]
  outcome: inactive

## CC/C=C\CCCCO
[3]
  outcome: inactive
[2]
  outcome: inactive

## CC(C)C(=O)c1ccccc1
[5]
  outcome: inactive
[6]
  outcome: inactive
[2]
  outcome: inactive
[4]
  outcome: inactive

## Cc1ccc(C(C)(C)O)cc1
[2]
  outcome: inactive

## CC(O)CN (stereo unspecified)
[2]
  outcome: inactive
[4]
  outcome: inactive

## C=CCOCC(O)CO (stereo unspecified)
[2]
  outcome: inactive

## CC(C)OB(OC(C)C)OC(C)C
[3]
  outcome: inactive
[2]
  outcome: inactive

## CCCC1CCOC(C)S1 (stereo unspecified)
[2]
  outcome: inactive

## CC(C)COC(=O)c1ccccc1
[5]
  outcome: inactive
[2]
  outcome: inactive

## C=COCC1CCC(COC=C)CC1 (stereo unspecified)
[2]
  outcome: inactive

## CCCCCCC(O)CCOC(C)=O (stereo unspecified)
[2]
  AC50: 15.2 µM (active)

## Cc1ccncc1
[2]
  outcome: inactive

## O=c1cc(-c2ccc(O)cc2)oc2cc(O)cc(O)c12
[1]
  outcome: inactive
[4]
  outcome: inactive
